About 83,000 compounds went through this panel and 20% of them were active in at least one assay; those are over-represented in the sample as a whole.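 Results are percent growth after 48 hours of single-concentration exposure. 100 means growth as in untreated cells, lower positive values show inhibition; negative values down to -100 show cell death.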 Values without a mark were called inactive. Calls of active or inactive are those of the source. How the source made its calls: active means growth percent below 10; inactive means the rest.
Key:
Assay in all cases: NCI-60 one-dose screen, 48 h (100 = growth as untreated, 0 = no growth, -100 = all killed)
Details in all cases: 10 µM unless noted
[1] = system: HCT-15 colon
[2] = system: HT29 colon
[3] = system: SNB-75 CNS
[4] = system: SNB-19 CNS
[5] = system: U251 CNS
[6] = system: PC-3 prostate
[7] = system: SK-MEL-5 melanoma
[8] = system: UACC-62 melanoma
[9] = system: LOX IMVI melanoma
[10] = system: SK-MEL-28 melanoma

Compound | growth [1] | growth [2] | growth [3] | growth [4] | growth [5] | growth [6] | growth [7] | growth [8] | growth [9] | growth [10]
Cc1cc(=O)oc2cc(OCCn3c(C)nn(-c4ccc(Cl)cc4)c3=O)ccc12 | 17.7% | 0.696% (active) | 20.4% | 54.5% | 31.4% | 48.5% | 10.8% | 43.3% | 48% | 40.8%
O=C(O)CCC(=O)OC[C@@H](NC(=O)C(Cl)Cl)[C@H](O)c1ccc([N+](=O)[O-])cc1 | 93.9% | 95.8% | 88% | 99.4% | 99.3% | 87.5% | 89.8% | 98% | 96.7% | 106%
CCOc1nc(-c2ccco2)n2nc(-c3ccco3)cc2n1 | 99.4% | 100% | 82.9% | 97.3% | 98.3% | 105% | 81.4% | 86.4% | 98.4% | 110%
O=C(/C=C(\Nc1ccccc1)c1ccccc1)c1cn(-c2ccc([N+](=O)[O-])cc2)nn1 | 84.7% | 96.9% | 91.8% | 97.6% | 87.5% | 80.1% | 97.1% | 84.9% | 88.5% | 83.7%
O=Nc1c2cccnc2n2nnc3ccc(Cl)cc3c12 | 24.5% | 8.1% (active) | 63.4% | 89.8% | 50.6% | -26.9% (active) | 96.2% | 73.5% | 26.6% | 28.3%
CNNc1ncnc2c1cnn2-c1ccc(S(N)(=O)=O)cc1 | 103% | 95.2% | 104% | 105% | 98.5% | 81.4% | 91.2% | 100% | 97.5% | 109%
COc1cc(C2CC(C3C(=O)N(C)C(=O)N(C)C3=O)=NN2C=O)cc(OC)c1OC (centres undefined) | 102% | 76.2% | 94.8% | 100% | 96.3% | 75.9% | 113% | 93.9% | 97.7% | 108%
O=C(/C=C/c1ccc([N+](=O)[O-])cc1)c1ccc2c3c(cccc13)CC2 | 59.5% | 77.2% | 89% | 82.6% | 13.7% | 52.9% | 97.8% | 80.2% | 67.6% | 63.9%
O[N+]1=CC=CCC1=S.On1ccccc1=S.[Zn] | -57% (active) | -47.5% (active) | -75.3% (active) | -93% (active) | -86.8% (active) | -50.8% (active) | -93.5% (active) | -78.3% (active) | -70.3% (active) | -87.3% (active)
O=C1Nc2ccc(Cl)cc2/C1=C/c1cccs1 | 51.9% | 110% | 84.2% | 84.3% | – | 93.4% | 85.7% | 86% | 86.7% | 113%
COc1ccc2[nH]c(=O)c(CNc3ccc(Nc4nccc(-c5ccc(Cl)cc5)n4)cc3)cc2c1 | 74.3% | 76% | 106% | 95.4% | – | 71.4% | 95.6% | 96.7% | 97.1% | 112%
Cc1ccccc1NC(=O)NC(CC(N)=O)c1ccc2c(c1)nc(-c1cccc(Oc3ccc(C(C)(C)C)cc3)c1)n2CCCN1CCCCC1C (centres undefined) | 92.3% | -34.6% (active) | 62.5% | 46.2% | – | 29.7% | -73% (active) | 82.7% | -73% (active) | -71.7% (active)
CC(=O)N1N=C(c2ccc(Cl)cc2)CC1c1c(C)nn(-c2ccccc2)c1N(C)Cc1ccccc1 (centres undefined) | 71% | 58.5% | 80.3% | 64.4% | – | 39.3% | 70.3% | 51% | 84.1% | 88.1%
COC(=O)[C@H](Cc1cn(C)cn1)NC(=O)[C@H](Cc1ccccc1)NC(=O)Nc1cc(C(F)(F)F)cc(C(F)(F)F)c1 | -77.3% [100 µM] (active) | -82.4% [100 µM] (active) | -98.2% [100 µM] (active) | -95.9% [100 µM] (active) | – | -95.6% [100 µM] (active) | -97.1% [100 µM] (active) | -97.4% [100 µM] (active) | -84.7% [100 µM] (active) | -96.6% [100 µM] (active)
O=C1c2cccc(NCCN=Cc3ccccc3O)c2C(=O)c2c(NCCN=Cc3ccccc3O)cccc21 | 38.7% | -4.87% (active) | 29.3% | 14.3% | – | 10.2% | 52.7% | 81.5% | -3.1% (active) | 50.2%
CCCn1c(N)c(C(=O)CNc2ccc(I)cc2)c(=O)[nH]c1=O | 22.7% | 41.7% | 81.8% | 88.7% | – | 60.9% | 60.2% | 37.1% | 18.7% | 51.7%
O=[N+]([O-])c1ccc2[nH]cc(-c3c4ccccc4cc4[nH]c5ccc([N+](=O)[O-])cc5c34)c2c1 | 19.9% | 13.4% | 16.6% | 47.6% | – | 17.2% | 23.2% | 28.6% | 21.3% | 28.1%
O=C(Nc1ccc(Cl)cc1)Nc1ccccc1CNc1nc(Nc2ccc(OCCN3CCCC3)cc2)ncc1Cl | 6.28% (active) | 0.197% (active) | -17% (active) | 42% | – | -8.19% (active) | 50.2% | 99.3% | -95.1% (active) | -77.7% (active)
COc1cc(C2CC(C3C(=O)N(C)C(=O)N(C)C3=O)=NN2c2cc(Cl)cc(Cl)c2)cc(OC)c1OC (centres undefined) | 98.2% | 91.6% | 100% | 91.7% | – | 74.3% | 91.3% | 75.6% | 99% | 101%
COc1ccc(C(=O)COc2cccc(/C=C3\COc4ccc5ccccc5c4C3=O)c2)cc1 | 88.6% | 60.8% | -6.64% (active) | 66.9% | – | 48.2% | 67.6% | 74.5% | 57.6% | 106%
COc1ccc(-c2c3c(N)nc(-c4ccncc4)nc3nc3c2c(C)nn3-c2ccccc2)cc1 | 57.1% | 23.9% | 80.6% | 80.7% | – | 61% | 72.6% | 64.1% | 41.2% | 56.2%
O=C(c1ccc(Cl)cc1)c1ccc(Cl)cc1 | 113% | 102% | 112% | 109% | – | 110% | 96.4% | 103% | 103% | 106%
Cc1[nH]c(=O)[nH]c(=O)c1CCSSCCc1c(C)[nH]c(=O)[nH]c1=O | 113% | 99.2% | 97.1% | 105% | – | 99.6% | 103% | 104% | 97.8% | 114%
O=C(COc1cccc(/C=C2\Cc3ccccc3C2=O)c1)c1ccc(Cl)cc1 | 160% | 69.6% | 101% | 96.5% | – | 90.3% | 89.4% | 91.4% | 128% | 104%
CCSc1nc(-c2ccco2)n2nc(-c3ccco3)cc2n1 | 78.1% | 99.4% | 83.2% | 113% | – | 95.7% | 78.3% | 89.8% | 88.3% | 120%
COc1cc(C(=O)c2cc3c(cc2C)OCO3)cc(OC)c1OC | 19.6% | 3.84% (active) | 22.7% | 50.7% | – | 18.1% | 0.803% (active) | 32.7% | 19.7% | 46.6%
O=C1/C(=C/c2ccc(F)cc2)Cc2ccccc21 | 94.6% | 91% | 83.4% | 92.3% | – | 97.8% | 99.9% | 95.1% | 103% | –
Cc1ccc(-c2c3c(N)nc(-c4ccncc4)nc3nc3c2c(C)nn3-c2ccccc2)cc1 | 45% | 21.8% | 22.5% | 88.4% | – | 62.8% | 55.3% | 58.3% | 8.73% (active) | 30.4%
CSc1nc2nc3c(nc2c(=O)n1C)C(=O)c1ccccc1C3=O | -72.1% (active) | -21.1% (active) | -98.3% (active) | -66.2% (active) | – | -6.56% (active) | -96.4% (active) | -68.2% (active) | -70.9% (active) | -60.7% (active)
